Rpn11 block: inhibitors of human proteasome Rpn11 | O00487 | human 26S proteasome, Ub4-pepOG fluorescence polarization; 20S core pre-blocked with epoxomicin | inhibition, % at 20 µM | 360,000 compounds, 0.59% hits | AID 588493;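 active = inhibition at 20 µM, scaled to each plate's controls, above about 33%, limit read from the data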
Target sequence (O00487 whole entry, looked up): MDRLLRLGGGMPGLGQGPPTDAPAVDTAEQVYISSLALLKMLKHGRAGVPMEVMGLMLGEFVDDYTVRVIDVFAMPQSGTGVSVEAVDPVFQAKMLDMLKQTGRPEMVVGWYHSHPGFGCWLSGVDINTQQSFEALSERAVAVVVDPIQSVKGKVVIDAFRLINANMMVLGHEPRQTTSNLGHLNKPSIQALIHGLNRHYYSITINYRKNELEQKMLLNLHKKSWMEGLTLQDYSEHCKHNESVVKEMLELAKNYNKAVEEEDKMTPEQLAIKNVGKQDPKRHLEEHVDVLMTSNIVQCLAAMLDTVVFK
HNF4A DNA FP: change in binding of human HNF4 alpha to DNA | P41235 | HNF4a-FITC DNA binding, fluorescence polarization, 1 h | activity change, % at 10 µM | 360,000 compounds, 0.3% hits; in the data active = activity change above about 30%, passing the limit was not always enough
TPT1 inh: blocks Candida albicans tRNA 2'-phosphotransferase. inhibition, % at 5 µM. 300,000 compounds, 0.81% hits. recombinant caTPT1, FP RNA substrate dephosphorylation;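 active = inhibition above the mean of all tested compounds plus 3 SD, set per screening campaign, cut at about 24% in these data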
Myeloid diff MLP: myeloid differentiation induction | ER-HoxA9 myeloid progenitors, lysozyme-GFP differentiation, flow cytometry | AID 624256 | 360,000 compounds, 1% hits | calls only at 10 µM;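 active = normalized GFP-positive differentiation at or above the plate's own cutoff, the solvent-only control mean plus 3 SD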;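 also: cells exposed to compound for four days before flow analysis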
Myeloid diff: compounds promoting myeloid differentiation; calls only; AID 651706; shares compounds with Myeloid diff MLP; ER-HoxA9 myeloid progenitors, GFP/Mac1 double-positive flow; 2,300 compounds, 2% hits;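 active = share of green or green-and-red cells above 9 and 9% in run 1 or 4 and 3% in run 2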
GFP autofluor: flagged as fluorescent in myeloid differentiation counter-screen. shares compounds with Myeloid diff MLP. ER-HoxA9 myeloid progenitors, no estrogen, GFP autofluorescence flow cytometry; vehicle wells 0%, positive control 100%. fluorescence response, % (test concentration not listed). 2,300 compounds, 7.4% hits. AID 651707;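 active = over 5% cells positive for green fluorescent reporter, or over 2% positive for both it and APC stain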
Of the large screens only hits and unclear results are named; the others gave an inactive call (follow-up assays come after a bar, where shown). Most compounds without a hit are left out; they make up all but 2.1% or so of the library.

CC(=O)N1CCN(c2nnnn2-c2ccccc2)CC1	none
CCCCCCCCNC1=CC(=O)CC(C)(C)C1	none
Cc1cccc(NC(=S)NC(NC(=O)OCc2ccccc2)C(Cl)(Cl)Cl)c1 (stereo not given)	none | Myeloid diff inactive | GFP autofluor inactive
COc1cc(NC(=O)C2(C)CCCN2C(=O)C(C)C)cc(OC)c1OC (stereo not given)	none (no result: TPT1 inh)
COc1ccc(/C=N/NC(=O)c2ccc(CSc3nc(C)cc(C)n3)cc2)cc1O	none
COc1cccc(Nc2nc(C(N)Cc3ccccc3)cs2)n1 (stereo not given)	none (no result: TPT1 inh)
O=C(Nc1ccccc1[N+](=O)[O-])c1nc[nH]c1C(=O)NCCO	Myeloid diff MLP active | Myeloid diff inactive | GFP autofluor inactive
O=S(CC1CC1(Cl)Cl)CC1CC1(Cl)Cl (stereo not given)	none
CCC(C)Nc1nc2c(c(=O)[nH]c(=O)n2C)n1CCC(C)C (stereo not given)	Myeloid diff MLP active | Myeloid diff inactive | GFP autofluor inactive
C/C(CC(=O)NC(C)(C)C)=N\NC(N)=S	none
O=C(O)C1C2C=CC(C2)C1C(=O)OC1CC2CCC1C2 (stereo not given)	Myeloid diff MLP active | Myeloid diff inactive | GFP autofluor inactive
O=S(=O)(Nc1ccc(S(=O)(=O)Nc2ncccn2)cc1)c1ccc(Cl)cc1	none
CN1C(=O)/C(=C/c2ccc(OCc3cccc(F)c3)cc2)NC1=S	none (no result: Myeloid diff MLP)
O=C(Nc1ccc(Cc2ccncc2)cc1)C1CCC(N2C(=O)C3C4C=CC(C5CC45)C3C2=O)CC1 (stereo not given)	Myeloid diff MLP active | Myeloid diff inactive | GFP autofluor inactive
CC(C)NC(=O)C1(C)CCN1C(=O)c1ccccc1F (stereo not given)	none (no result: TPT1 inh)
CN1C(=O)/C(=C/c2cn(CC(=O)N3CCCCC3)c3ccccc23)NC1=S	Myeloid diff MLP active (no result: TPT1 inh) | Myeloid diff inactive | GFP autofluor 97.0
NC(=O)c1sc2nc3c(c(-c4ccco4)c2c1N)CCC3	none
CC1(c2ccccc2)NC(=O)N(CC(=O)NNC(=O)c2cccc(Cl)c2)C1=O (stereo not given)	none (no result: TPT1 inh)
O=C(O)Cc1ccc(C(=O)c2ccc(Cl)cc2Cl)s1	none
CCCn1c(SCC(=O)Nc2ccccc2Cl)nc(O)cc1=O	none (no result: TPT1 inh) | Myeloid diff inactive | GFP autofluor inactive
CCC/C(C#Cc1cc(OC)cc(OC)c1)=C1/c2ccccc2C(=O)N1c1ccccc1	none (no result: TPT1 inh)
Cc1cc2c(Nc3ccccc3)ncnc2s1	none
O=C(Nc1ccc(N2CCCC2)cc1)c1ccc(Cl)cc1Cl	none
CC(=O)Nc1ccc(NC(=O)C(C)O/N=C/c2cccc([N+](=O)[O-])c2)cc1 (stereo not given)	none | Myeloid diff inactive | GFP autofluor inactive
CC(=O)NN1C(=O)/C(=C\c2ccc(C)cc2)SC1=S	none
COCOCCn1cc(CN2CCS(=O)(=O)N(Cc3ccc(-c4ccc(Cl)cc4)cc3)C(CC(C)C)C2=O)nn1 (stereo not given)	Myeloid diff MLP active (no result: TPT1 inh) | Myeloid diff inactive | GFP autofluor inactive
CC(C)CCNC(=O)c1sc2ccc(S(=O)(=O)N3CCCCC3)cc2c1N	none
COc1cccc(OC)c1NC(=O)Cn1nc(-c2ccc3c(c2)OCCO3)ccc1=O	none (no result: Myeloid diff MLP)
Nc1nc(Nc2ccccc2)nc2ccccc12	none
CC(=O)Oc1c(-c2ccc(Br)o2)oc2ccccc2c1=O	none | Myeloid diff inactive | GFP autofluor inactive
COc1ccc(Nc2cc(Nc3ccccc3)ncn2)cc1	none
CCc1nc(OCc2ccccc2)c2sc3nc4c(cc3c2n1)COC(C)(C)C4	none | Myeloid diff inactive | GFP autofluor inactive
O=C(CN1C(=O)NC2(CCCC2)C1=O)OCc1cccc(Br)c1	none (no result: TPT1 inh)
COc1ccc(-n2c(=S)[nH]c3cc(C(=O)Nc4ccc(C)c(F)c4)ccc3c2=O)c(OC)c1	Myeloid diff MLP active | Myeloid diff inactive | GFP autofluor inactive
Cc1ccc2c(c1)S/C(=C\c1cccc[n+]1C)N2CCO	Myeloid diff MLP active | Myeloid diff inactive | GFP autofluor 68.1
COc1cccc(CNC(=O)C(C(=O)NCc2cccc(OC)c2)c2ncc(C(F)(F)F)cc2Cl)c1	none
Cc1ccc(CNC(=O)C(=O)NCC2OCCN2C(=O)c2cccs2)cc1 (stereo not given)	Myeloid diff MLP active | Myeloid diff inactive | GFP autofluor inactive
CCC(=O)N1CCc2cc(Br)cc(S(=O)(=O)CCC(=O)NCC3CCCO3)c21 (stereo not given)	Myeloid diff MLP active | Myeloid diff inactive | GFP autofluor inactive
Cc1ccc(-c2cc(NC=O)c3ncc(-c4cnn(C)c4)n3c2)cc1	none (no result: TPT1 inh, Myeloid diff MLP)
Cc1ccc(/C=N/NC(=O)CN2CCN(S(=O)(=O)c3ccc(Br)cc3)CC2)s1	none
Cc1cc(-c2ccccc2)nc(SCc2ccc(C(=O)O)cc2)n1	none (no result: TPT1 inh)
CC(=O)N1CC(C)Sc2ccc(S(=O)(=O)NC(C)c3ccccc3)cc21 (stereo not given)	none
COc1cc(C(=O)NCC(=O)N/N=C/c2ccc(OC(=O)c3ccco3)cc2)cc(OC)c1OC	none
O=[N+]([O-])c1ccccc1N/N=C/c1c[nH]c2ccccc12	none
CC(C)(C)OC(=O)N[C@@H](Cc1ccccc1)C(=O)N1CCC(C(=O)O)CC1	none | Myeloid diff inactive | GFP autofluor inactive
CCC(=O)N(CCC(c1ccc(C)cc1)c1ccco1)Cc1ccco1 (stereo not given)	none | Myeloid diff inactive | GFP autofluor inactive
CCOc1ccc(NC(=O)c2ccc3c(=O)n(-c4ccc(OC)cc4OC)c(=S)[nH]c3c2)cc1	none
COc1ccc(OC)c(/C=C2\SC(=S)N(NS(=O)(=O)c3ccc(C)cc3)C2=O)c1	none
COc1ccc(NC(C)(C)c2nnnn2-c2c(C)cccc2C)cc1	none | Myeloid diff inactive | GFP autofluor inactive
Cc1cc(C)cc(NC(=O)C2CCCC2)c1	Myeloid diff MLP active | Myeloid diff inactive | GFP autofluor inactive
CC(=O)C1=C(C)N=c2s/c(=C/c3ccc4c(c3)OCO4)c(=O)n2C1c1ccc(N(C)C)cc1 (stereo not given)	HNF4A DNA FP 78, Myeloid diff MLP active (not shown: Rpn11 block, TPT1 inh) | Myeloid diff inactive | GFP autofluor 22
Cc1nc(SC(C)C(=O)NCC2CCCO2)c2cc(-c3ccccc3)sc2n1 (stereo not given)	Myeloid diff MLP active | Myeloid diff inactive | GFP autofluor 39
CC1(C)C2CCC1(C)C(SC(=N)N)C2 (stereo not given)	none (no result: TPT1 inh) | Myeloid diff inactive | GFP autofluor inactive
CCCCc1c(CCC)c(=N)c2ccccc2n1C	none | Myeloid diff inactive | GFP autofluor inactive
CCOC(=O)C1=C(COC(=O)c2cc(Br)c(Br)s2)NC(=O)NC1C (stereo not given)	none

Bioassay records: PubChem, several laboratories
